# According to PubChem BioAssay AID1159580 (chemical genetic matrix, 2015):
# Screen size: about 5,500 compounds; about 2,000 (36%) were called active. Not shown: some 18% with an inconclusive outcome. No stated cut-off is given here; in the data, active means normalized growth mostly below about 0.91 (no sharp cut-off); inconclusive means no clear call, values can overlap the other calls; inactive means mostly above about 0.92. This is one part of the list.
# Assay: chemical genetic growth profiling, strain panel (AID 1159580);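 further: tested at 20 µM; growth read once vehicle control cultures reached saturation at 30 °C; 1 = growth at the plate median or of vehicle wells; lower values mean less growth of the strain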
# Conditions: growth OD
compound,measurement,setting,value
CCCCCCCCNC(C)C(O)c1ccc(SC(C)C)cc1 (stereo not drawn),normalized growth,"S. cerevisiae deletion strains, locus YKL009W, strain mrt4, active compounds read low",0.843 (active)
same,normalized growth,"S. cerevisiae deletion strains, locus YKL068W, active compounds read low",1.02 (inactive)
same,normalized growth,"S. cerevisiae deletion strains, locus YKL085W, strain MDH1 (second series), active compounds read low",0.936 (inactive)
same,normalized growth,"S. cerevisiae deletion strains, locus YKL085W, strain MDH1, active compounds read low",0.936 (inactive)
same,normalized growth,"S. cerevisiae deletion strains, locus YKL160W, strain elf1, active compounds read low",0.0721 (active)
same,normalized growth,"S. cerevisiae deletion strains, locus YKL190W, strain CNB1, active compounds read low",0.0442 (active)
same,normalized growth,"S. cerevisiae deletion strains, locus YKR001C, strain vps1, active compounds read low",0.0592 (active)
same,normalized growth,"S. cerevisiae deletion strains, locus YKR026C, strain gcn3, active compounds read low",0.0783 (active)
same,normalized growth,"S. cerevisiae deletion strains, locus YKR091W, strain srl3, active compounds read low",0.0575 (active)
same,normalized growth,"S. cerevisiae deletion strains, locus YLL001W, strain dnm1, active compounds read low",0.0576 (active)
same,normalized growth,"S. cerevisiae deletion strains, locus YLL026W, active compounds read low",0.0545 (active)
same,normalized growth,"S. cerevisiae deletion strains, locus YLL041C, strain sdh2, active compounds read low",0.0563 (active)
same,normalized growth,"S. cerevisiae deletion strains, locus YLR027C, strain aat2, active compounds read low",0.053 (active)
same,normalized growth,"S. cerevisiae deletion strains, locus YLR039C, strain RIC1, active compounds read low",0.0765 (active)
same,normalized growth,"S. cerevisiae deletion strains, locus YLR058C, strain SHM2, active compounds read low",0.0441 (active)
same,normalized growth,"S. cerevisiae deletion strains, locus YLR102C, strain apc9, active compounds read low",0.0595 (active)
same,normalized growth,"S. cerevisiae deletion strains, locus YLR113W, strain HOG1, active compounds read low",1.04 (inactive)
same,normalized growth,"S. cerevisiae deletion strains, locus YLR221C, strain rsa3, active compounds read low",0.0556 (active)
same,normalized growth,"S. cerevisiae deletion strains, locus YLR258W, strain gsy2, active compounds read low",0.0584 (active)
same,normalized growth,"S. cerevisiae deletion strains, locus YLR262C, strain YPT6 (second series), active compounds read low",0.0924 (active)
same,normalized growth,"S. cerevisiae deletion strains, locus YLR262C, strain YPT6, active compounds read low",0.0999 (active)
same,normalized growth,"S. cerevisiae deletion strains, locus YLR268W, strain sec22, active compounds read low",0.0594 (active)
same,normalized growth,"S. cerevisiae deletion strains, locus YLR320W, strain mms22, active compounds read low",0.0684 (active)
same,normalized growth,"S. cerevisiae deletion strains, locus YLR330W, strain CHS5, active compounds read low",0.0493 (active)
same,normalized growth,"S. cerevisiae deletion strains, locus YLR342W, strain FKS1 (second series), active compounds read low",0.06 (active)
same,normalized growth,"S. cerevisiae deletion strains, locus YLR342W, strain FKS1, active compounds read low",0.0614 (active)
same,normalized growth,"S. cerevisiae deletion strains, locus YLR357W, strain rsc2, active compounds read low",0.111 (active)
same,normalized growth,"S. cerevisiae deletion strains, locus YLR370C, strain arc18, active compounds read low",0.0598 (active)
same,normalized growth,"S. cerevisiae deletion strains, locus YLR371W, strain rom2, active compounds read low",0.0595 (active)
same,normalized growth,"S. cerevisiae deletion strains, locus YLR384C, strain iki3, active compounds read low",0.0596 (active)
same,normalized growth,"S. cerevisiae deletion strains, locus YLR418C, strain cdc73, active compounds read low",0.0837 (active)
same,normalized growth,"S. cerevisiae deletion strains, locus YML016C, strain PPZ1, active compounds read low",0.0438 (active)
same,normalized growth,"S. cerevisiae deletion strains, locus YML032C, strain rad52, active compounds read low",0.0627 (active)
same,normalized growth,"S. cerevisiae deletion strains, locus YML120C, strain ndi1, active compounds read low",0.0554 (active)
same,normalized growth,"S. cerevisiae deletion strains, locus YML124C, strain tub3, active compounds read low",0.0561 (active)
same,normalized growth,"S. cerevisiae deletion strains, locus YMR058W, strain fet3, active compounds read low",0.0583 (active)
same,normalized growth,"S. cerevisiae deletion strains, locus YMR078C, strain ctf18, active compounds read low",0.0681 (active)
same,normalized growth,"S. cerevisiae deletion strains, locus YMR125W, strain sto1, active compounds read low",0.0638 (active)
same,normalized growth,"S. cerevisiae deletion strains, locus YMR129W, active compounds read low",0.057 (active)
same,normalized growth,"S. cerevisiae deletion strains, locus YMR205C, strain PFK2, active compounds read low",0.0745 (active)
same,normalized growth,"S. cerevisiae deletion strains, locus YMR223W, strain ubp8, active compounds read low",0.0556 (active)
same,normalized growth,"S. cerevisiae deletion strains, locus YMR231W, strain pep5, active compounds read low",0.0629 (active)
same,normalized growth,"S. cerevisiae deletion strains, locus YMR263W, strain SAP30, active compounds read low",0.0563 (active)
same,normalized growth,"S. cerevisiae deletion strains, locus YMR307W, strain GAS1, active compounds read low",0.113 (active)
same,normalized growth,"S. cerevisiae deletion strains, locus YNL067W, strain RPL9B, active compounds read low",0.0464 (active)
same,normalized growth,"S. cerevisiae deletion strains, locus YNL071W, strain lat1, active compounds read low",0.0586 (active)
same,normalized growth,"S. cerevisiae deletion strains, locus YNL128W, strain TEP1, active compounds read low",0.0711 (active)
same,normalized growth,"S. cerevisiae deletion strains, locus YNL183C, strain NPR1, active compounds read low",0.916 (inactive)
same,normalized growth,"S. cerevisiae deletion strains, locus YNL209W, strain ssb2, active compounds read low",0.057 (active)
same,normalized growth,"S. cerevisiae deletion strains, locus YNL233W, strain BNI4, active compounds read low",0.0511 (active)
same,normalized growth,"S. cerevisiae deletion strains, locus YNL248C, strain rpa49, active compounds read low",0.0589 (active)
same,normalized growth,"S. cerevisiae deletion strains, locus YNL250W, strain rad50, active compounds read low",0.849 (active)
same,normalized growth,"S. cerevisiae deletion strains, locus YNL271C, strain bni1, active compounds read low",0.501 (active)
same,normalized growth,"S. cerevisiae deletion strains, locus YNL298W, strain CLA4, active compounds read low",0.357 (active)
same,normalized growth,"S. cerevisiae deletion strains, locus YNL307C, strain MCK1, active compounds read low",0.0662 (active)
same,normalized growth,"S. cerevisiae deletion strains, locus YNL322C, strain KRE1 (second series), active compounds read low",0.0644 (active)
same,normalized growth,"S. cerevisiae deletion strains, locus YNR049C, strain mso1, active compounds read low",0.0544 (active)
same,normalized growth,"S. cerevisiae deletion strains, locus YNR052C, strain pop2, active compounds read low",0.0594 (active)
same,normalized growth,"S. cerevisiae deletion strains, locus YOL006C, strain TOP1, active compounds read low",0.0984 (active)
same,normalized growth,"S. cerevisiae deletion strains, locus YOL012C, strain htz1",0.143 (active)
same,normalized growth,"S. cerevisiae deletion strains, locus YOL147C, strain pex11, active compounds read low",0.056 (active)
same,normalized growth,"S. cerevisiae deletion strains, locus YOR001W, strain rrp6, active compounds read low",0.0598 (active)
same,normalized growth,"S. cerevisiae deletion strains, locus YOR061W, strain CKA2, active compounds read low",0.0463 (active)
same,normalized growth,"S. cerevisiae deletion strains, locus YOR069W, strain VPS5, active compounds read low",0.0445 (active)
same,normalized growth,"S. cerevisiae deletion strains, locus YOR070C, strain gyp1, active compounds read low",0.0552 (active)
same,normalized growth,"S. cerevisiae deletion strains, locus YOR080W, strain dia2, active compounds read low",0.0613 (active)
same,normalized growth,"S. cerevisiae deletion strains, locus YOR083W, strain WHI5, active compounds read low",0.0558 (active)
same,normalized growth,"S. cerevisiae deletion strains, locus YOR106W, strain vam3, active compounds read low",0.0599 (active)
same,normalized growth,"S. cerevisiae deletion strains, locus YOR136W, strain idh2, active compounds read low",0.0657 (active)
same,normalized growth,"S. cerevisiae deletion strains, locus YOR144C, strain elg1, active compounds read low",0.0549 (active)
same,normalized growth,"S. cerevisiae deletion strains, locus YOR184W, strain ser1, active compounds read low",0.0604 (active)
same,normalized growth,"S. cerevisiae deletion strains, locus YOR231W, strain MKK1, active compounds read low",0.892 (inactive)
same,normalized growth,"S. cerevisiae deletion strains, locus YOR265W, strain rbl2, active compounds read low",0.056 (active)
same,normalized growth,"S. cerevisiae deletion strains, locus YOR270C, strain vph1, active compounds read low",0.0763 (active)
same,normalized growth,"S. cerevisiae deletion strains, locus YOR290C, strain snf2, active compounds read low",0.0566 (active)
same,normalized growth,"S. cerevisiae deletion strains, locus YOR316C, strain cot1, active compounds read low",0.057 (active)
same,normalized growth,"S. cerevisiae deletion strains, locus YPL051W, strain arl3, active compounds read low",0.0586 (active)
same,normalized growth,"S. cerevisiae deletion strains, locus YPL055C, strain LGE1, active compounds read low",0.0576 (active)
same,normalized growth,"S. cerevisiae deletion strains, locus YPL078C, strain atp4, active compounds read low",0.0619 (active)
same,normalized growth,"S. cerevisiae deletion strains, locus YPL106C, strain sse1, active compounds read low",0.0837 (active)
same,normalized growth,"S. cerevisiae deletion strains, locus YPL240C, strain hsp82, active compounds read low",0.0552 (active)
same,normalized growth,"S. cerevisiae deletion strains, locus YPL256C, strain CLN2, active compounds read low",0.981 (inactive)
same,normalized growth,"S. cerevisiae deletion strains, locus YPR119W, strain clb2, active compounds read low",0.0589 (active)
same,normalized growth,"S. cerevisiae deletion strains, locus YPR141C, strain kar3, active compounds read low",1.06 (inactive)
same,normalized growth,"S. cerevisiae deletion strains, locus YPR163C, strain tif3, active compounds read low",0.0677 (active)
same,normalized growth,"S. cerevisiae deletion strains, locus YPR167C, strain met16, active compounds read low",0.0591 (active)
same,normalized growth,"S. cerevisiae deletion strains, strain wtn01, active compounds read low",0.0573 (active)
same,normalized growth,"S. cerevisiae strains, strain wild type, active compounds read low",0.0449 (active)
